Source: PubChem BioAssay (EPA / NIEHS)
Calls of active or inactive are those of the source. How the source made its calls: active means hit-call score of the fitted dose curve at least 0.9, where 1 is the maximum; inactive means score below 0.9.

read-out: CD40, CD40 (gene 958); assay: BSK_LPS_CD40: BioMAP Diversity Plus: LPS Assay for CD40 Biomarker Activity (AID 2283076); conditions: primary human HUVEC with PBMC; actives raise or lower the signal
Experimental: BSK_LPS is a cell-based, multiplexed-readout assay that uses umbilical vein endothelium and peripheral blood mononuclear cells, a human vascular primary cell co-culture, with measurements taken at 24 hours after chemical dosing in a 96-well plate.BSK_LPS_CD40 is an assay component measured in the BSK_LPS assay. It measures CD40 antibody related to regulation of gene expression using ELISA technology.Data from the assay component BSK_LPS_CD40 was analyzed into 1 assay endpoint. This assay endpoint, BSK_LPS_CD40, was analyzed with bidirectional fitting relative to DMSO as the negative control and baseline of activity. Using a type of binding reporter, gain or loss-of-signal activity can be used to understand changes in the signaling as they relate to the gene CD40. Furthermore, this assay endpoint can be referred to as a primary readout, because this assay has produced multiple assay endpoints where this one serves a signaling function. To generalize the intended target to other relatable targets, this assay endpoint is annotated to the cytokine intended target family, where the subfamily is inflammatory factor.
The levels of cell surface (or secreted, indicated by the prefix "s") biomarker endpoints were measured by ELISA. Overt cytotoxicity to cells in confluent adherent cultures (all systems other than the BT system) was assessed by measuring total protein levels using sulforhodamine B (SRB) staining in parallel cultures at the time of biomarker measurements, indicated as SRB endpoints. For proliferation assays for adherent cell types, individual cell types are cultured at sub-confluence and relative cell numbers quantified by SRB staining at time points optimized for each system (48 h: 3C and CASM3C systems; 72 h: BT and HDF3CGF systems; 96 h: SAg system). SRB was performed by staining cells with 0.1% SRB after fixation with 10% TCA and reading wells at 560 nm.Viability and proliferation of PBMC (T cells) was quantified by Alamar Blue reduction for the SAg and BT systems. For PBMC viability (referred to as PBMC Cytotoxicity within the assay endpoint names), cells were plated (75,000/well in a 96-well plate) and then chemical samples added for 1 h before addition of activators, SEB and TSST-1 (20 ng/mL final concentration each). Cells were incubated for 90 h. Then, Alamar Blue (20 uL/well) (Invitrogen, Cat DAL1100) was added for 6 h, and the plates were read with a fluorescence microplate reader at 546/580 nm (excitation/emission). For PBMC proliferation, cells were plated and activated as above but incubated for only 16 h prior to addition of Alamar Blue. Plates were read after 6 h.

| SMILES | outcome | AC50 |
| --- | --- | --- |
| CCCCOC(=O)CCCCCCCCC(=O)OCCCC | inactive | – |
| Clc1cc(Cl)c(Cl)cc1Cl | inactive | – |
| Cc1ccc(C(C)C)c(O)c1 | inactive | – |
| Cc1c(C(=O)O)c(O)cc2c1C(=O)c1c(O)c([C@@H]3O[C@H](CO)[C@@H](O)[C@H](O)[C@H]3O)c(O)c(O)c1C2=O | – | 0.782 µM (active) |
| Cc1cccc(C)c1O | inactive | – |
| C1CCC(SSC2CCCCC2)CC1 | inactive | – |
| COc1cc(S(=O)(=O)O)c(C)cc1N=Nc1c(O)ccc2cc(S(=O)(=O)O)ccc12 | inactive | – |
| O=c1c(O)c(-c2ccc(O)c(O)c2)oc2cc(O)cc(O)c12 | – | 28.5 µM (active) |
| c1cc(-c2ccncc2)ccn1 | inactive | – |
| CNCc1cc(F)ccc1Oc1ccc(Cl)c(Cl)c1 | – | 15 µM (active) |
| CC(C)c1ccc(C(=O)N=C(N)N)cc1S(C)(=O)=O | inactive | – |
| CC(CO)OC(C)CO (stereo not given) (tested in a mixture with another compound) | inactive | – |
| Nc1ccc(S(=O)(=O)c2ccc(N)cc2)cc1 | inactive | – |
| CC1=C(/C=C/C(C)=C/C=C/C(C)=C/CO)C(C)(C)CCC1 | inactive | – |
| NCCO | inactive | – |
| CC=Cc1ccc(O)c(OC)c1 | inactive | – |
| CC(=O)C(C)=CC1C(C)=CCCC1(C)C (stereo not given) | inactive | – |
| O=C(O)CCCCC(=O)O | inactive | – |
| Cc1ccc(Cl)cc1 | inactive | – |
| CNC(=O)[C@H]1O[C@@H](n2cnc3c(NCc4cc(Cl)ccc4OCc4cc(C)no4)ncnc32)[C@H](O)[C@@H]1N | inactive | – |

| SMILES | outcome | AC50 |
| --- | --- | --- |
| CCCCCCC(=O)OCC | inactive | – |
| Cc1ccc(N(C)C)cc1 | inactive | – |
| OC[C@@H](O)[C@@H](O)[C@H](O)[C@H](O)CO | inactive | – |
| Cc1ccc2ncccc2c1 | inactive | – |
| CC(=O)OCCOCCOCCOC(C)=O | inactive | – |
| CCOC(=O)CCC(=O)OCC | inactive | – |
| COc1ccc(S(=O)(=O)N2C(=O)[C@@](c3ccccc3OC)(N3C[C@H](O)C[C@H]3C(=O)N(C)C)c3cc(Cl)ccc32)c(OC)c1 | – | 20 µM (active) |
| C=CCc1ccc(O)c(OC)c1 | inactive | – |
| CCCCN(CCCC)CCCC | inactive | – |
| CCCCCCCC=O | inactive | – |
| C[C@]12C=CC(=O)C=C1CC[C@@H]1[C@@H]2C(=O)C[C@@]2(C)[C@H]1CC[C@]2(O)C(=O)CO | inactive | – |
| Oc1ccc2ccccc2c1N=Nc1ccccc1 | inactive | – |
| Cc1cc(=O)[nH]c(=S)[nH]1 | inactive | – |
| CCCCCCCCCCO | inactive | – |
| C=CCOC(=O)c1ccccc1C(=O)OCC=C | inactive | – |
| CCCCCCCCCCCCCO | – | 37.8 µM (active) |
| CN[C@H]1CC[C@@H](c2ccc(Cl)c(Cl)c2)c2ccc(S(N)(=O)=O)cc21 | – | 20 µM (active) |
| Cc1cccc([N+](=O)[O-])c1C | inactive | – |
| Nc1ccccc1N | – | 5.79 µM (active) |
| COCCOC[C@H](CC1(C(=O)NC2CCC(C(=O)O)CC2)CCCC1)C(=O)Oc1ccc2c(c1)CCC2 (stereo not given in full) | inactive | – |
